Read-out in experiment [1]: Monocyte Chemoattractant Protein-1 (MCP1), CCL2 (gene 6347)
As to the kind of experiment: BSK_SAg_MCP1: BioMAP Diversity Plus: SAg Assay for Monocyte Chemoattractant Protein-1 (MCP1) Biomarker Activity (AID 2283090). To be noted: primary human HUVEC with PBMC; actives raise or lower the signal. In a few lines: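 MCP-1 levels in the endothelial–PBMC SAg co-culture were quantified by ELISA at 24 h post-dosing; both increases and decreases versus DMSO scored. Cytotoxicity monitored by SRB total protein in parallel cultures.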

Read-out in experiment [2]: E-selectin (Homo sapiens) (UniProt P16581)
Description: BSK_SAg_Eselectin: BioMAP Diversity Plus: SAg Assay for Eselectin Biomarker Activity (AID 2283091). To be noted: primary human HUVEC with PBMC; actives raise or lower the signal. In short, it runs like this:
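Endpoint values derive from bidirectional fitting relative to DMSO, using ELISA-measured E-selectin in a human vascular co-culture (umbilical vein endothelium plus PBMC) sampled 24 h after dosing.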

Read-out in experiment [3]: Monokine induced gamma interferon (MIG), CXCL9 (gene 4283)
Description: BSK_SAg_MIG: BioMAP Diversity Plus: SAg Assay for Monokine induced gamma interferon (MIG) Biomarker Activity (AID 2283092). The conditions noted are these: primary human HUVEC with PBMC; actives raise or lower the signal. In short, it runs like this: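 ELISA readout of MIG/CXCL9; primary human umbilical vein endothelial cells co-cultured with peripheral blood mononuclear cells; 24 h post-dose; gain/loss fit vs DMSO baseline.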

Experiment [4] can be described thus: BSK_SAg_PBMCCytotoxicity: PBMC Cytotoxicity Assessment in the BioMAP Diversity Plus: SAg Assay (AID 2283093).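 For AC50: PBMC superantigen activated with SEB plus TSST-1 one hour after compound addition.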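 Note: PBMC viability measured as Alamar Blue reduction fluorescence at 546/580 nm; fitted both ways against DMSO so a hit may be loss or gain of signal.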 To be noted: primary human HUVEC with PBMC. In short, it runs like this:
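HUVEC/PBMC co-culture; PBMC exposed to chemical 1 h before SEB and TSST-1 activation (20 ng/mL each), incubated 90 h, then Alamar Blue 6 h, fluorescence 546/580 nm. Bidirectional fit versus DMSO baseline.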

Read-out in experiment [5]: Interleukin-8 (IL8), CXCL8 (gene 3576)
As to the kind of experiment: BSK_SAg_IL8: BioMAP Diversity Plus: SAg Assay for Interleukin-8 (IL8) Biomarker Activity (AID 2283094). To be noted: primary human HUVEC with PBMC; actives raise or lower the signal. In a few lines: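 Human umbilical vein endothelial cells co-cultured with PBMC, stimulated with superantigen; IL-8 measured by ELISA 24 h after chemical dosing. Bidirectional fitting versus DMSO; SRB staining in parallel cultures tracks cytotoxicity.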

The nature of experiment [6]: BSK_SAg_Proliferation: Cell Proliferation Assessment in the BioMAP Diversity Plus: SAg Assay (AID 2283095). The conditions noted are these: primary human HUVEC with PBMC. In short, it runs like this:
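Human umbilical vein endothelial cells co-cultured with PBMC; sulforhodamine B total-protein staining (0.1% SRB after 10% TCA fixation, absorbance 560 nm) at 96 h in sub-confluent culture. Fitted bidirectionally against DMSO.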

Experiment [7] can be described thus: BSK_SAg_SRB: Viability Assessment in the BioMAP Diversity Plus: SAg Assay (AID 2283096).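 Note: cells read one day after compound addition; hits may be either gain or loss of signal compared with DMSO.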 To be noted: primary human HUVEC with PBMC. In short, it runs like this: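 Human umbilical vein endothelial cells co-cultured with PBMC, read 24 h after compound dosing. Total protein measured by sulforhodamine B staining (0.1% SRB after 10% TCA fixation, absorbance 560 nm); bidirectional fit versus DMSO baseline.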

Experiment [8] concerns the target human CYP2A6, CYP2A6 (gene 1548) (UniProt P11509). Description: NVS_ADME_hCYP2A6: NovaScreen (NVS) CYP450-related Enzyme Activity (ADME) Assay for human CYP2A6 (AID 2283099; active = hit-call score of the fitted dose curve at least 0.9, where 1 is the maximum). In short, it runs like this:
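Loss of fluorescence signal relative to acetonitrile vehicle reported CYP2A6 inhibition in a cell-free system using insect-cell-derived enzyme. Readings were taken at 0.5 h; top concentration in follow-up dose series was 20 uM.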

Experiment [9] concerns the target human CYP2B6, CYP2B6 (gene 1555) (UniProt P20813). As to the kind of experiment: NVS_ADME_hCYP2B6: NovaScreen (NVS) CYP450-related Enzyme Activity (ADME) Assay for human CYP2B6 (AID 2283101; active = hit-call score of the fitted dose curve at least 0.9, where 1 is the maximum). In short, it runs like this: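 Fluorescence-based enzyme activity of recombinant human CYP2B6, measured 1 h post-dose against acetonitrile vehicle baseline. Screened at a single concentration of 10 uM in duplicate before concentration-response follow-up.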

Each structure is given as a SMILES string. “And” between values parts separate entries of the source, which are not always exact repeats. Equal entries are not always repeated. Records with an inconclusive call do not appear. The source holds several records for some structures; these can differ, active in one and inactive in another. The source made the active and inactive calls. Rule for the calls, unless noted: active = hit-call score of the fitted dose curve at least 0.9, where 1 is the maximum; inactive = score below 0.9.

E-selectin (Homo sapiens), sequence (P16581 whole entry, looked up): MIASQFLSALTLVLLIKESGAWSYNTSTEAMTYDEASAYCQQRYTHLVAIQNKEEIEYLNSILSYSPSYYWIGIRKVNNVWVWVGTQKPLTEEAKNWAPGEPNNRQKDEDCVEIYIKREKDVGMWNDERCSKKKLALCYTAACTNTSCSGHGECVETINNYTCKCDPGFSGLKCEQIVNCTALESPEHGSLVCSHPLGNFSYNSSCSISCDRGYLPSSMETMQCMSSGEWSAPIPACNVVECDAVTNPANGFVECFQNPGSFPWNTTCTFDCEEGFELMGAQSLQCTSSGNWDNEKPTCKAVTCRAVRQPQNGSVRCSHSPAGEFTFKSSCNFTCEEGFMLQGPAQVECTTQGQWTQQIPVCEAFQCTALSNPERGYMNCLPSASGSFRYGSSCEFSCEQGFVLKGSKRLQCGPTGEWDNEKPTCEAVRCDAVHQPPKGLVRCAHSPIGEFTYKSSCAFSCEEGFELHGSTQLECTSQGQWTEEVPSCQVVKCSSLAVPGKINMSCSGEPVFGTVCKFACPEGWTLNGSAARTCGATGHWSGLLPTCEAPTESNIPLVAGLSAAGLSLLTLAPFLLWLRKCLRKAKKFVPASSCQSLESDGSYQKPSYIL
human CYP2B6, CYP2B6 (gene 1555), sequence (P20813 whole entry, looked up): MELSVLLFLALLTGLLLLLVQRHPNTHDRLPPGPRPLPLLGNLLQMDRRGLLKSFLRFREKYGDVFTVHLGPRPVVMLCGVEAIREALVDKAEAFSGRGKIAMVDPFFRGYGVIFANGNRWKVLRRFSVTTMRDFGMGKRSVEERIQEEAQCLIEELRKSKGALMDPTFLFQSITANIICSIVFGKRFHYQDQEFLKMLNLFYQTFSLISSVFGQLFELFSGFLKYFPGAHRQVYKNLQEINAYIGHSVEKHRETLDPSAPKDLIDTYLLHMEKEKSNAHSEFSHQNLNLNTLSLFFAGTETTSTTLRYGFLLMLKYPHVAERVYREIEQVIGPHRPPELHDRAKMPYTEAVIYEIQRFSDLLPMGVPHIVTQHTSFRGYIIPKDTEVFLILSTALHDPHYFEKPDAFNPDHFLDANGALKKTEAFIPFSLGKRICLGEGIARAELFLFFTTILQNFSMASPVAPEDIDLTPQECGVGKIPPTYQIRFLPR
human CYP2A6, CYP2A6 (gene 1548), sequence (P11509 whole entry, looked up): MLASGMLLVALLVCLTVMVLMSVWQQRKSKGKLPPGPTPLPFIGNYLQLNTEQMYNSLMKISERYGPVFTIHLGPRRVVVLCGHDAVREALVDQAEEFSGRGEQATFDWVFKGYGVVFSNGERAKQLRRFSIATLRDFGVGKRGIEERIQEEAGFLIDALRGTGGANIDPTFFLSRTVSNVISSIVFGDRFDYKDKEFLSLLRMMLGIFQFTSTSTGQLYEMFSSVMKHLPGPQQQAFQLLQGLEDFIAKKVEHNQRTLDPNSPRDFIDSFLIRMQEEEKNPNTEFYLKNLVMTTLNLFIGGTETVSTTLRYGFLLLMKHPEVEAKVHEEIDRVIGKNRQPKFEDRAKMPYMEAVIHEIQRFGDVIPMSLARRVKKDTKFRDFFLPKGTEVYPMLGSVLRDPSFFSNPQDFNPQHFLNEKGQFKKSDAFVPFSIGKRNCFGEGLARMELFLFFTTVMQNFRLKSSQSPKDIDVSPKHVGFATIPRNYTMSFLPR

On to `Nc1ccc(C(=O)O)cc1`, for which the outcome in [1], in experiment [2], in experiment [3], in experiment [4], in experiment [5] and in experiment [6] was inactive. Moreover, in [7], the outcome was inactive.
Turning to `O=C1CCCCCCCCCCCN1`, the result in [2], in experiment [3], in [4], in [5], in [6] and in experiment [7] was inactive.
Regarding `O=C(O)C(F)(F)C(F)(F)C(F)(F)C(F)(F)C(=O)O`, the outcome in [1], in experiment [2], in experiment [3], in [4], in [5] and in [6] was inactive. In addition, the outcome in experiment [7] was inactive.
For `C=CC(=O)OCCCCCCCC(C)C`, the result in experiment [2], in [3], in experiment [5] and in experiment [7] was inactive. The figures for the AC50 in [4] and in experiment [6] were 20 µM (active) and 23.3 µM (active), respectively.
On to `CC1(C)CC(O)CC(C)(C)N1[O]`, for which the outcome in [1], in experiment [2], in [4], in experiment [5], in experiment [6] and in experiment [7] was inactive.
`Nc1nc(N)nc(-c2ccccc2)n1`: the outcome in [1], in experiment [2], in experiment [3], in [4], in experiment [5] and in experiment [6] was inactive. In addition, the outcome in [7] was inactive.
Regarding `CC1=CC=C(C(C)C)CC1`, the outcome in experiment [2], in [3], in experiment [4], in experiment [5], in experiment [6] and in experiment [7] was inactive.
Turning to `CCNc1nc(NC(C)(C)C)nc(OC)n1`, the result in experiment [1], in [4], in experiment [5], in experiment [6] and in [7] was inactive. Further, the AC50 (as a rule, the concentration giving half of the maximal activity seen) in experiment [2] is 8.44 µM (active).
`CCCCCCC=O`: the outcome in experiment [2], in experiment [3], in experiment [4], in experiment [5], in experiment [6] and in [7] was inactive.
As to `CC(Cl)COP(=O)(OCC(C)Cl)OCC(C)Cl` (centres undefined), the result in [2], in experiment [4], in experiment [5], in experiment [6] and in experiment [7] was inactive.
With `C1CNCCN1`, the outcome in [1], in experiment [2], in experiment [4], in [5], in [6] and in [7] was inactive.
Turning to `CC(C)C(=O)OCCc1ccccc1`, the outcome in experiment [1], in experiment [2], in experiment [4], in experiment [5], in experiment [6] and in [7] was inactive.
Consider `Nc1cccc(N)n1`, for which the result in experiment [2], in [3], in experiment [4], in experiment [5], in experiment [6] and in experiment [7] was inactive.
With `COc1ccc(C(=O)/C(Br)=C\C(=O)O)cc1`, the AC50 is 7.92 µM (active) and 7.11 µM (active) in [2]; 35.2 µM (active) and 34.5 µM (active) in experiment [3]; 12 µM (active) and 7.54 µM (active) in experiment [4]; 3.97 µM (active) in experiment [5]; 6.87 µM (active) and 2.13 µM (active) in [6]; 25.9 µM (active) and 31.6 µM (active) in experiment [7]. Moreover, the outcome in [5] was inactive.
As for `CCCCC1C(=O)N(c2ccccc2)N(c2ccccc2)C1=O`, the outcome in experiment [2], in experiment [3], in experiment [4], in experiment [5], in experiment [6] and in experiment [7] was inactive.
Consider `c1ccc2c(c1)[nH]c1ccccc12`, for which the result in experiment [2], in [4], in experiment [5], in experiment [6] and in experiment [7] was inactive. In experiment [5], the AC50 is 2.72 µM (active).
Consider `Cc1c(O)cccc1O`, for which the outcome in experiment [1], in [2], in experiment [5] and in experiment [7] was inactive. Also, the AC50 in [4] and in experiment [6] was 31 µM (active) each time.
Regarding `C=CC(=O)NCOCCCC`, the outcome in experiment [1], in experiment [2], in [4], in experiment [5], in experiment [6] and in experiment [7] was inactive.
With `CC/C=C\CCOC(=O)c1ccccc1O`, the AC50 was 29.7 µM (active) in [2], 33.3 µM (active) in experiment [4], 31.2 µM (active) in [6] and 30.7 µM (active) in experiment [7]. Moreover, the result in experiment [3] and in experiment [5] was inactive.
Regarding `C=CC(=O)OCC(C)OCC(C)OCC(C)OC(=O)C=C` (centres undefined), the AC50 in experiment [2] was 5.5 µM (active); in experiment [3] it was 20 µM (active); in [4], 5.29 µM (active); in [5] it was 3.14 µM (active); in experiment [6], 2.88 µM (active); in experiment [7], 21.6 µM (active).
Turning to `c1ccc(Nc2cccc3ccccc23)cc1`, the AC50 is 29.4 µM (active) and 30.4 µM (active) in experiment [1]; 31.8 µM (active) and 33.5 µM (active) in experiment [2]; 34.3 µM (active) and 36.9 µM (active) in experiment [4]; 31.1 µM (active) and 30.7 µM (active) in experiment [5]; 31.3 µM (active) and 30.4 µM (active) in experiment [6]; 28.7 µM (active) and 30.3 µM (active) in [7]. Moreover, the outcome in experiment [3] was inactive.
Regarding `CC(C)c1cccc(C(C)C)c1N`, the outcome in experiment [1], in experiment [2], in experiment [3], in [4], in experiment [5] and in [6] was inactive. In addition, in experiment [7], the outcome was inactive.
With `CCOC(=O)C1=NOC(c2ccccc2)(c2ccccc2)C1`, the result in experiment [1], in experiment [2], in experiment [4], in experiment [5], in experiment [6] and in [7] was inactive.
As for `CC(C)CCCCCOC(=O)CS`, the outcome in experiment [1], in experiment [2], in experiment [3], in experiment [4], in experiment [5] and in experiment [6] was inactive. Besides, the result in experiment [7] was inactive.
Regarding `CCC1(C)C(=O)N(Cl)C(=O)N1Cl` (centres undefined), the outcome in [2], in [3], in [4], in [5], in experiment [6] and in experiment [7] was inactive.
Turning to `CC/C=C\C/C=C\C/C=C\CCCCCCCC(=O)OC`, the AC50 is 33.8 µM (active) in experiment [1]; 13 µM (active) in experiment [2]; 20 µM (active) in [4]; 20 µM (active) in experiment [5]; 6.5 µM (active) in experiment [6]; 29 µM (active) in experiment [7].
As for `CC(CCC(=O)O)(c1ccc(O)cc1)c1ccc(O)cc1`, the result in [1], in [2], in experiment [3], in experiment [4], in [5] and in experiment [6] was inactive. Further, the outcome in experiment [7] was inactive.
With `CCCCCCCCCCCC(C)=O`, the AC50 in [1] was 31.1 µM (active); in experiment [2], 33.3 µM (active); in experiment [4], 32 µM (active); in experiment [5] it was 33.8 µM (active); in experiment [6], 34 µM (active). Also, the result in experiment [7] was inactive.
As to `COC(OC)(C(=O)c1ccccc1)c1ccccc1`, the result in experiment [1], in [2], in experiment [3], in experiment [4], in experiment [5] and in experiment [6] was inactive. Moreover, in experiment [7], the outcome was inactive.
Consider `O=C(Oc1ccccc1)c1ccccc1C(=O)Oc1ccccc1`, for which the result in experiment [1], in experiment [2], in [3], in [4], in experiment [5] and in experiment [7] was inactive. Moreover, the AC50 in experiment [6] is 20 µM (active).
On to `CC=C(C)C=CC=C(C)C`, for which the AC50 in experiment [1] was 2.58 µM (active); in experiment [2] it was 23.4 µM (active); in experiment [5], 6.5 µM (active); in [6] it was 26.5 µM (active). Besides, the result in [4] and in [7] was inactive.
Regarding `C[N+](C)(C)CCCNS(=O)(=O)C(F)(F)C(F)(F)C(F)(F)C(F)(F)C(F)(F)C(F)(F)C(F)(F)C(F)(F)F`, the result in experiment [2], in [4], in experiment [5] and in experiment [6] was inactive. Moreover, the AC50 in experiment [4] was 51.3 µM (active); in experiment [6], 46.5 µM (active); in experiment [7] it was 43.5 µM (active) and 46.5 µM (active).
For `Cc1ccc([N+](=O)[O-])cc1N`, the AC50 in [8] was 10 µM (active); in experiment [9], 2.51 µM (active).

Values taken from PubChem BioAssay (EPA / NIEHS).
